# Screens deposited in PubChem by National Center for Advancing Translational Sciences (NCATS).
# TrxR1 inh = rat TrxR1 inhibition | AID 588453 | Potency, µM (top dose mostly 114 µM), for the others: at the highest dose activity change, negative = inhibition, actives largely listed as inhibitors | O89049 | 390,000 tested, 1% active | recombinant rTrxR1, NADPH fluorescence consumption, selenite substrate; further: on the % scale 0 is the no-effect control and ±100 the full control effect; nearly all actives have a fitted effect of over 65% in size
# Target sequence (O89049 whole entry, looked up): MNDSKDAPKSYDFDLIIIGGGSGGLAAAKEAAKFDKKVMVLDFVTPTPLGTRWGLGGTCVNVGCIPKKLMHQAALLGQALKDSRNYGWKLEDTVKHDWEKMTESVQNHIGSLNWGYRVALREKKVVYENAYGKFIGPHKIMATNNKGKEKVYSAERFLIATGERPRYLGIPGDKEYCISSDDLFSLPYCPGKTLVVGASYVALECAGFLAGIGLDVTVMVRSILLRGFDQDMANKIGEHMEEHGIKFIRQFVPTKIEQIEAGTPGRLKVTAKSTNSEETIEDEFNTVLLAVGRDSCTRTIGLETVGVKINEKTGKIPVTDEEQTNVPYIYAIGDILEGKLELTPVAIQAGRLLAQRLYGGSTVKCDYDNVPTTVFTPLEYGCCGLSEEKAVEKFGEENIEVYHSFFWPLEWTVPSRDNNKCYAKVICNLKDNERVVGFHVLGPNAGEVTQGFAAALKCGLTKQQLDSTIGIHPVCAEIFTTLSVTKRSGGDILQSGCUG
#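 Rat TrxR1 (90 nM in the dispensed reagent) was pre-reduced with 400 uM NADPH for 5 min at room temperature, then incubated with compound for 15 min. After 400 uM selenite was added, NADPH fluorescence (Ex 340/Em 450 nm) was followed for 8 min.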
# TrxR1 substrate = rat thioredoxin reductase 1 substrate activity; O89049; 390,000 tested, 0.01% active; purified TrxR1 substrate turnover, NADPH consumption readout; Potency, µM (series often up to 114 µM), for the others: at the top dose activity change, negative = substrate turnover; further: on the % scale 0 is the no-effect control and ±100 the full control effect; nearly all actives have a fitted effect of over 50% in size
#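 Rat TrxR1, dispensed at 90 nM, was prereduced with 400 uM NADPH (final) for 5 min at ~22 deg C, then incubated with compound 15 min before 400 uM selenite. A first-read NADPH fluorescence drop versus no-compound background flagged substrates.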
# Mito fusion act = inhibitors of mitochondrial division or activators of mitochondrial fusion; Potency, µM (series often up to 46.1 µM), for inactives: at the highest dose growth rescue (activation), actives largely listed as activators; 320,000 tested, 0.23% active; S. cerevisiae fusion-defective mutant growth rescue, CellTiterGlo 48 h; further: % of control where 0% means no effect; nearly all actives have a fitted effect of over 45% in size
#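 Yeast fusion mutant, YPEG (non-fermentable carbon), compound, 48 h at 37C non-permissive; CellTiterGlo added, 10 min RT, luminescence read. Rescued growth = division inhibition.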
# A549 viability = A549 cytotoxicity, counter-screen for Nrf2 inhibitors. A549 ARE-Fluc cells, CellTiter-Fluor viability, 18-24 h. Potency, µM (titrated, usually from 46 µM), for inactives: top-dose activity change, negative = cytotoxicity, hits mostly inhibitors. 390,000 tested, 0.16% active; further: on the % scale 0 is the no-effect control and ±100 the full control effect
#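 A549 ARE_Fluc cells in 5% FBS OPTI-MEM were exposed to compounds in concentration-response for 18-24 h at 37 deg C. Viability was read by CellTiter-Fluor fluorescence (Ex 405/Em 525) after 30 min, before the luciferase read.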
# Nrf2 inh = inhibitors of Nrf2 signaling. Potency, µM (top dose mostly 46 µM), inactives show at the highest dose activity change, negative = inhibition, most hits filed as inhibitors. A549 ARE-Fluc reporter, luciferase luminescence, 18-24 h. AID 504444. 360,000 tested, 2.1% active; further: on the % scale 0 is the no-effect control and ±100 the full control effect; nearly all actives have a fitted effect of over 60% in size
#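 A549 ARE_Fluc cells, 5000/well, 5% FBS OPTI-MEM; compounds in dose-response, 18-24 h at 37 °C/5% CO2; CellTiter-Fluor viability read (Ex 405/Em 525), then BugLite luciferase luminescence = Nrf2 activity.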
# mIDH1 inhibitor = human IDH1 R132H inhibition; O75874; IDH1-R132H enzyme, NADPH consumption, diaphorase/resazurin fluorescence; Potency, µM (top dose mostly 76.6 µM), for the others: at the top dose activity change, negative = inhibition, usual class: inhibitors; 390,000 tested, 0.093% active; AID 602179; further: on the % scale 0 is the no-effect control and ±100 the full control effect; nearly all actives have a fitted effect of over 65% in size
#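 IDH1-R132H (0.5 ug/mL) preincubated 30 min with compound, then NADPH (0.016 mM) and alpha-KG (2 mM) added; 80 min at RT, pH 7.5. Remaining NADPH coupled via diaphorase/resazurin to fluorescence (540/590 nm); concentration-response curves normalized to no-enzyme control.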
# * = called active by the depositor; ? = inconclusive; · = not tested or not shown; [ ] = another dose, or the depositor's remark. Compounds with a hit are over-represented: about 3.1% of the library has one in this group of screens. The call rests on the fitted dose curve; in most records, active means well fitted curve in the direction sought with a large enough effect; inconclusive means small, poorly fitted or top-dose-only effect, or another doubt; inactive means no such curve, though single readings can be large; an effect the other way counts as inactive or inconclusive. Potency means the concentration at half of the fitted maximal effect.
SMILES,TrxR1 inh,TrxR1 substrate,Mito fusion act,A549 viability,Nrf2 inh,mIDH1 inhibitor
NC(=O)c1cc([N+](=O)[O-])ccc1NCc1ccc(N)cc1,10%,-4%,5%,?,9.2µM*,0%
CCN(c1ccccc1)c1nnc(NC(=O)Nc2cccc(Cl)c2C)s1,1%,-2%,·,6%,-2%,-10%
Oc1ccc(CNc2ccc(F)cc2Cl)c2cccnc12,·,·,·,-17%,?,·
O=S1(=O)C=C(Sc2nc3cc(Cl)ccc3o2)c2ccccc21,2.8µM*,8%[57.1 µM],-16%,?,?,0%
CC(=O)NC(Cc1ccc(O)cc1)C(=O)NCC(N)C(=O)c1ccccc1 (stereo not drawn),-10%,3%,·,·,·,·
CCC(C)C(NC(=O)C1CCC(C)CC1)C(=O)NCc1ccco1 (stereo not drawn),-10%,-4%,35µM*,26%,8%,-6%
CCOC(=O)c1c(SCC(=O)Nc2nc3ccc(C)cc3s2)nc(=O)[nH]c1C,17%[57.1 µM],1%[57.1 µM],·,-3%,·,0%
Cc1nc(Nc2ccc(F)cc2)[nH]c(=O)c1CCC(C)C,12%[57.1 µM],-5%[57.1 µM],1%,?,15µM*,-4%
Cc1ccccc1C(=O)N1c2ncnn2C2(CCCCC2)[C@@H]2CCCC[C@@H]21,15%,-5%,·,-6%,-11%,-4%
CNc1oc(Cc2ccccc2)nc1S(=O)(=O)c1ccc(Cl)cc1,11µM*,-3%,-2%,3%,10%,3%
C/C=C/C=C\C(=O)Nc1cccc(C2=NOC3(C2)C[C@@H](C(N)=O)N(C(=O)c2cc([N+](=O)[O-])cc([N+](=O)[O-])c2C)C3)c1 (stereo partly drawn),16µM*,5%[57.1 µM],8%,-1%,-15%,-3%
CN(C(=O)c1nc(-c2cccc(F)c2)n2c1CCCCC2)c1ccccc1F,21%,7%,·,10%,?,0%
CCOC(=O)c1c(NC(=O)c2nc(SCC)ncc2Cl)sc(C(C)=O)c1C,22%,-1%,·,9%,15%,10%
COc1cccc2cc(C(=O)N(Cc3cccs3)Cc3cccs3)c(=O)oc12,13%,2%,·,-5%,10%,·
COc1ccc(NC(=O)Cn2ncc3c2-c2ccccc2OC3)cc1Cl,17%,6%,·,-3%,?,-1%
CCSC1=NC2(CCN(C(=O)NC3CCCCC3)CC2)N=C1c1ccc(C)c(C)c1,11%,1%,·,1%,?,34%
COCc1ccc(C(=O)Nc2cccc(S(=O)(=O)N(C)c3ccccc3)c2)cc1,4%[2.29 µM],7%[57.1 µM],·,-10%,18µM*,0%
Nc1ccc2c(c1)C/C(=C/c1ccco1)C2=O,56µM*,-5%,1%,3%,?,1%
Cc1ccccc1NC(=O)CSc1nnc(-c2ccco2)c(-c2ccco2)n1,2.5µM*,0%,1%,-7%,?,-6%
O=C(COc1ccc(F)cc1)Nc1nc(-c2ccccn2)cs1,-16%,-5%,8%,-18%,-16%,0%
Nc1cc(-c2cccc(Br)c2)nn1Cc1ccccc1,4%,-10%,3%,-8%,2%,2%
CCOC(=O)c1cccc(Nc2c3c(nc4ccccc24)CCC3)c1,21%,0%,·,-16%,21µM*,-21%
COc1ccc(OC)c(C2C(C(=O)Nc3nc4ccccc4s3)=C(C)NC3=C2C(=O)CCC3)c1 (stereo not drawn),45%,94%,?,-13%,-28%,-1%
Cc1cccc(CCNC(=O)c2cc3c(s2)-c2c(C)cccc2OC3)c1,91%,184%,·,7%,?,12%
O=C1OC(CN(Cc2ccccc2)Cc2ccccc2)CN1N=Cc1ccc([N+](=O)[O-])o1 (stereo not drawn),56µM*,-15%,·,8%,-2%,1%
SMILES,TrxR1 inh,TrxR1 substrate,Mito fusion act,A549 viability,Nrf2 inh,mIDH1 inhibitor
COc1ccc(-c2nnc3n2N=C(c2ccccc2OC)CS3)cc1,·,·,·,-1%,6%,·
CCCN(c1ccccc1CC)S(=O)(=O)c1ccc2c(c1)CC(C)N2C(=O)C1CC1 (stereo not drawn),14%,-10%,·,-6%,21µM*,·
O=C(CSc1nnc(-c2cnccn2)n1Cc1ccco1)c1ccccc1,56µM*,-1%,-2%,-8%,6%,5%
O=C(N/N=C/c1ccc[nH]1)c1ccc(COc2cccc3cccnc23)cc1,17%[57.1 µM],3%[57.1 µM],13%,7.3µM*,?,5%
O=C(COc1ccc2c3c(c(=O)oc2c1)CCC3)N1CCN(c2ccc(F)cc2)CC1,0%,1%,?,-3%,23µM*,-6%
CSc1ccc(NC(=O)CC(C)=O)cc1,?,0%[57.1 µM],-5%,-1%,2%,9%
Cc1ccc2c(c1)N(CC(=O)Nc1ccccc1C(F)(F)F)C(=O)c1cccnc1O2,0%,0%,·,13%,?,14%
CN(C)S(=O)(=O)c1cccc(C(=O)NC(=S)N(CCC#N)Cc2cccnc2)c1,-9%[57.1 µM],7%[57.1 µM],5%,1%,?,2%
CC(=NNC(=S)N1CC2CCC(CC2)C1)c1cccc(C)n1,?,-10%,·,9.2µM*,?,0%
CC(C)(C)SCCNC(=O)CN(c1ccc(F)cc1)S(C)(=O)=O,8%,2%,6.3µM*,0%[1.84 µM],2%,0%
COCCCN(C(=O)c1ccc(N2CCCC2=O)cc1)c1c(N)n(Cc2ccccc2)c(=O)[nH]c1=O,8%,6%,1%,-5%,19%,1%
CC1=CC(C)(C)N2C(=O)C3(C(C#N)=C(N)OC4=C3C(=O)CCC4)c3c(C)c(C)cc1c32 (stereo not drawn),22%[57.1 µM],-2%,0%,-19%,14%,-3%
O=C(CSCC(=O)N1CCCc2ccccc21)Nc1nc(-c2ccccc2)cs1,11%[57.1 µM],1%[57.1 µM],18µM*,13%,?,-12%
COCCCCOc1cc2nc(N3CCCN(C)CC3)nc(NC3CCN(C)CC3)c2cc1OC,-33%,138%,·,·,·,·
Cc1ccc(-n2nc3c(=O)n(CC(=O)NCc4ccccc4)nc(C)c3c2C)cc1,17%,4%,-9%,-1%,?,2%
C(=C\c1ccccc1)/CNn1cnnc1,15%,9%,2%,-2%,-10%,3%
COCCCNC(=O)C1CCN(c2cc(C)nc3c(-c4ccc(Cl)cc4)c(C)nn23)CC1,28%,6%,·,-6%,12%,-8%
COc1ccc(C)cc1-n1nnnc1SCc1cc(=O)n2cc(C)ccc2n1,-13%,0%,?,-21%,13µM*,11%
O=C1c2ccccc2C(=O)c2[nH]c(=O)[nH]c21,16%,-6%,-45%,15µM*,21µM*,13%
CCOC(=O)N1CCC(NC(=O)c2ccc3c(c2)N(Cc2ccc(F)cc2)CCS3)CC1,42%[57.1 µM],71%[57.1 µM],10%,-13%,26µM*,-9%
